# High-throughput results deposited in PubChem BioAssay by National Center for Advancing Translational Sciences (NCATS).
# Most compounds without a hit are left out; they make up all but 7.5% or so of the library.
# NPC1 prom act: NPC1 promoter activation; 2.4% of 320,000 active; Potency, µM (highest dose often 9.22 µM), for inactives: at the highest dose activation, usual class: activators; Huh7 NPC1 promoter luciferase reporter, 24 h; AID 485313; also: % of control where 0% means no effect; nearly all actives have a fitted effect of over 60% in size
#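 Stable NPC1-promoter luciferase Huh7 line; cpd (DMSO) 24 h, 37 °C, 5% CO2; Amplite luciferase reagent 10 min RT; luminescence readout. qHTS format.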
# FLuc counter: counter-screen for miR-21 project: firefly luciferase inhibitors or activators; P08659; purified FLuc, Km substrates, luminescence inhibition; Potency, µM (series often up to 57.5 µM), without a hit: at the top dose activity change, negative = inhibition, usual class: inhibitors; 6.9% of 360,000 active;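 also: plate controls were vehicle for no effect and reference inhibitor for full effect; nearly all actives have a fitted effect of over 55% in size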
# Target sequence (P08659 whole entry, looked up): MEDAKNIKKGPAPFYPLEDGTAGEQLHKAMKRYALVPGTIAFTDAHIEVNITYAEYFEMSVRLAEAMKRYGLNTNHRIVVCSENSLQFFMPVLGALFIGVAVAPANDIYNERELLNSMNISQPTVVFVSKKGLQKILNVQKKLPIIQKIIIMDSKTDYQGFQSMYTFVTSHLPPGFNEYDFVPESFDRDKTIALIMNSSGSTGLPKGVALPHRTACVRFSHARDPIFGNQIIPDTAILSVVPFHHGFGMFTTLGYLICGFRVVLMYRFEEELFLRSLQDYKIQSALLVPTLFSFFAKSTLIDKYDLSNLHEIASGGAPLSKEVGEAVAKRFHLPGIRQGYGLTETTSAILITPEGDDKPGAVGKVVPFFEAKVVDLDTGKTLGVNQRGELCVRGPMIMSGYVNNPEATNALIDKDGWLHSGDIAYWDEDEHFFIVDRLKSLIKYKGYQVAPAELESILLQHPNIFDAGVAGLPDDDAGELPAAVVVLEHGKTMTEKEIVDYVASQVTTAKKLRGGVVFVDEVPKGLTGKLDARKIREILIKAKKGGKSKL
#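 Biochemical qHTS of compounds, final roughly 60 µM downward over six points, against 10 nM purified firefly luciferase using Km concentrations of substrates (10 uM D-luciferin, 10 uM ATP) in Tris acetate pH 7.5 buffer; luminescence output.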
# Rab9 promoter act: activators of Rab9 promoter; Huh7 Rab9 promoter-luciferase reporter, luminescence, 24 h; Potency, µM (top dose mostly 9.22 µM), for inactives: at the top dose activation, negative = inhibition, most hits filed as activators; 2.8% of 320,000 active; also: % of control where 0% means no effect; nearly all actives have a fitted effect of over 60% in size
#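 Luminescence from Amplite-detected luciferase (10 minutes, ambient) reports Rab9 promoter activation. Before that, stable Rab9-luciferase Huh7 cells (1500/well, reduced-serum OP-MEM I plus 10% FBS) were exposed to compound for 24 hours at 37C.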
# ELG1 genotoxic: genotoxicity induction in ELG1-luciferase HEK293T cells; HEK293T ELG1-luciferase reporter, luminescence, 16 h; Potency, µM (series often up to 46 µM), inactives show at the highest dose activity change, positive = activation, hits mostly activators; 1.3% of 330,000 active; also: % of control where 0% means no effect; nearly all actives have a fitted effect of over 60% in size
#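 Genotoxic stress is detected as increased luminescence from luciferase-tagged ELG1 in HEK293T cells, measured with ONE-Glo after a 16 hr treatment at 37 °C.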
# KinaseGlo FLuc: Kinase-Glo luciferase inhibition (counter-screen); Kinase-Glo luciferase, ATP luminescence, 8 min; Potency, µM (top dose mostly 38.3 µM), for inactives: top-dose activity change, negative = inhibition, usual class: inhibitors; 0.28% of 200,000 active; AID 1379; also: % is scaled to controls: 0 for no effect and ±100 for the full control effect; nearly all actives have a fitted effect of over 60% in size
#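 Recombinant Kinase-Glo luciferase, 10 uM ATP (linear range), luciferin; imidazole pH 7.2 / KCl / MgCl2 / Tween / BSA buffer; 8 min RT; luminescence.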
# SMN2 splice up: increases expression of the SMN2 splice variant; HEK293 SMN2-luciferase splicing reporter, luminescence, 30-36 h; Potency, µM (highest dose often 46.1 µM), for inactives: at the highest dose activity change, positive = activation, usual class: activators; 2.8% of 210,000 active; AID 1458; also: % of control where 0% means no effect; nearly all actives have a fitted effect of over 55% in size
#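 qHTS luciferase splicing reporter: luminescence rises when SMN2 exon 7 is included in transfected HEK293 cells. Compound exposure lasted 30-36 h at 37C, with 4.5 mM final sodium butyrate as control, followed by a ONE-Glo read.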
# Active calls of the source: *; ? = inconclusive; · = no result shown; ! = not active in a repeat; [ ] = another dose, or the depositor's remark. Calls follow the shape of the dose curve; as a rule, active = well fitted curve in the direction sought with a large enough effect; inconclusive = small, poorly fitted or top-dose-only effect, or another doubt; inactive = no such curve, though single readings can be large; an effect the other way counts as inactive or inconclusive. Potency is read from the fitted curve at half-maximal effect.
SMILES,NPC1 prom act,FLuc counter,Rab9 promoter act,ELG1 genotoxic,KinaseGlo FLuc,SMN2 splice up
Cc1c(Cl)cccc1NC(=O)CSc1nc(=O)[nH]c2c1CCC2,·,-1%,·,·,·,·
Cc1ccc(C(C)C)c(OCCSc2nc3ccccc3n2CC(O)CO)c1 (configuration not stated),·,-15%,·,·,·,-16%
O=C(Nc1cccc(S(=O)(=O)N2CCCC2)c1)c1ccc2c(=O)n3c(nc2c1)CCCCC3,-6%,12µM*,-22%,-10%,-4%,-57%
O=S(=O)(c1cccc(-c2nc3ccccc3s2)c1)N1CCCC1,10%,0%[2.3 µM],15%,-5%,5%,-24%
COc1ccc(-c2cn3nc(N4CCCC(C(=O)NCc5ccc(Cl)cc5)C4)sc3n2)cc1 (configuration not stated),·,12µM*,·,·,·,·
COc1ccc(OC)c(/C=N/NC(=O)c2cc3c(OC)cc(OC)cc3[nH]2)c1,9%,15µM*,3%,-10%,·,·
CCc1ccc(NC(=O)CSc2ccccn2)cc1,16%,13µM*,?,4%,-1%,29%
Cc1ccc(C(=O)N2CCCN(c3nc4cc5c(cc4cc3C#N)OCO5)CC2)cc1,0%,-13%,7%,-3%,·,·
CC1CN(C(=S)Nc2ccccc2C(F)(F)F)CC(C)O1 (configuration not stated),-2%,3%,7%,-1%,·,·
Nc1nc2n(n1)C(=O)CC(c1ccccc1)N2 (configuration not stated),1%,-3%,1%,6%,-1%,-28%
O=C(/C=C/c1ccccc1)Nc1cc(NC(=O)/C=C/c2ccccc2)cc(C(=O)O)c1,11%,13µM*,16%,-4%,·,·
CSc1nc(N)n2nc(-c3ccccc3)cc2n1,2µM*,3.4µM*,2.2µM*,10µM*,·,·
Cc1ccc(NC(=O)C(C)n2nnc3sc4c(c3c2=O)CCCC4)cc1Cl (configuration not stated),·,-13%,·,·,·,-19%
Cc1cccc(N(C)S(=O)(=O)c2nnc(NC(=O)C(C)Oc3ccccc3)s2)c1 (configuration not stated),·,4.8µM*,·,·,·,·
Cc1ccc(CSc2ccc(-c3ccco3)nn2)cc1,3.5µM*,4.8µM*,2.8µM*,?,-14%,11µM*
COc1ccc(/C(N)=N/OC(=O)C2CCCCC2)cc1OC,?,?,?,-1%,·,·
O=C(NN=C1CCC(=NNC(=O)c2ccccn2)CC1)c1ccccn1,0%,?,9%,?,-2%,·
Cc1ccccc1-c1nc2sc3c(c2c(=O)n1N)CCCC3,18%,6.7µM*,23%,2.9µM*,-2%,-60%
Cc1ccc(-n2ncc3c(Nc4ccc(Oc5ccccc5)cc4)ncnc32)cc1,·,-6%,·,·,·,·
C[N+](C)(C)CCO,-2%[46.1 µM],·,-1%[46.1 µM],·,-5%,11%
COc1ccc(-c2cn(Cc3ccc(C)cc3)nn2)cc1,4µM*,?,2.8µM*,?,·,·
CCc1c(-c2ccccc2)nc2nc(C)c(C)nn12,2%,?,7%,13%,-2%,-17%
CCOC(=O)Cn1c(=O)n(C2CCCCC2)c2nc(-c3ccc(C(C)C)cc3)nc(C(N)=O)c21,·,0%,·,·,·,·
C/C(=N\NC(=O)c1cccc2ccccc12)c1ccccn1,9%,?,-30%,?,·,·
Cc1nn(C)c(C)c1CNC(=O)Nc1cccc(Cl)c1,21%,?,?,-1%,0%,·
SMILES,NPC1 prom act,FLuc counter,Rab9 promoter act,ELG1 genotoxic,KinaseGlo FLuc,SMN2 splice up
CCOCCCn1c(SCC(=O)NCCCOC)nc2c(sc3ccccc32)c1=O,·,1%,·,·,·,·
Cc1nc2ccc(-c3ccccc3)cc2o1,14%,17µM*,15%,8%,-5%,-6%
CCSc1ccc(/C(N)=N/OC(=O)c2cccs2)cn1,?,6µM*,?,13µM*,·,·
Cn1c(=O)n(CCOc2ccccc2Cl)c2ccccc21,?,24µM*,4.5µM*,?,0%,?
Cc1ccc2nc3sc(C(=O)N4CCOCC4)c(N)c3cc2c1,0.25µM*,0.12µM*,0.11µM*,?,-27%,-73%
CCCN(CCC)S(=O)(=O)c1ccc(C(=O)N2CCn3c4c(c5cc(C)ccc53)CCCC42)cc1 (configuration not stated),·,?,·,·,·,-1%
CCN1CCN(c2cc(C)c3cc(NC(=O)/C=C/c4cccc(Cl)c4)ccc3n2)CC1,·,-18%,·,·,·,2%
O=C(NC1CCCC1)c1cc(-c2cccc(Cl)c2)on1,2.8µM*,15µM*,2.8µM*,18µM*,·,·
COc1cc(/C=N/NC(=O)c2cc3ccccc3[nH]2)ccc1O,2%,17µM*,7%,-11%,·,·
COc1cccc(C(=O)Nc2ccc(Cl)c(C(F)(F)F)c2)c1,2%,21µM*,?,1%,4%,-5%
CCc1ccc(-c2csc(NC(=O)COC(=O)CCc3nc4ccccc4s3)n2)cc1,2.8µM*,?,3.2µM*,?,0%,5.6µM*
COc1ccc2c(=O)c(-c3ccccc3)coc2c1,0.71µM*,3µM*,0.79µM*,1%,2.8µM*!,11µM*
CCc1ccc(NC(=O)Cn2ccn(-c3ccc(C)c(C)c3)c(=O)c2=O)cc1,·,-1%,·,·,·,·
N/C(=N\OC(=O)c1cccc(F)c1)c1ccccc1,17%,0.67µM*,26%,?,11µM*,2%
O=C(NNC(=O)c1ccc(Cl)cc1Cl)c1csc(-c2cccnc2)n1,25%,5.4µM*,17%,3%,·,·
COc1ccc(N/N=C(/Oc2ccc([N+](=O)[O-])cc2)C(C)=O)cc1,-6%,1%,-1%,6%,-2%,-9%
O=C(N/N=C/C1CC2CCC1C2)c1c[nH]c2ccccc12 (configuration not stated),0%,4.8µM*,-4%,-1%,-3%,·
C/C(=N/OCc1ccc(Br)cc1)c1ccccn1,4µM*,3µM*,2.5µM*,4.6µM*,-9%,14µM*
CCOC(=O)C1=C(C)Nc2ccccc2N=C1NC(=O)c1cc(C)on1,-3%,1%,-2%,-1%,·,·
O=C(Nc1ccc(F)c(Cl)c1)N1CCC(CN2CCc3ccccc3C2)CC1,·,-2%,·,·,·,·
CNC(=S)/N=C(/Nc1ccccc1)c1ccccc1,-2%,-19%,-5%,-7%,6%,-17%
CC(C)c1ccc(/C=C/C(=O)CCC(=O)O)cc1,0.28µM*,0.24µM*,0.79µM*,?,-1%,1.4µM*
CCN(c1ccccc1)S(=O)(=O)c1nnc(NC(=O)c2ccccc2OC)s1,-1%,1.7µM*!,-3%,-1%,·,·
Cn1c(=O)c(C(=O)COC(=O)c2cc(C(F)(F)F)nc3c(C(F)(F)F)cccc23)c(N)n(Cc2ccccc2)c1=O,·,·,·,·,-1%,-3%
O=C(CSc1nc(=O)n2ccccc2n1)NCc1ccccc1Cl,-3%,2%,-7%,2%,·,·
